The compounds below were run on IGF1R. Conditions: concentration: 1 μM, replicates: in singlicate; n = 1.
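Note: KINOMEscan kinase panel screen.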

SMILES	%Inh [%]
N#Cc1ccc(-c2cc(-c3c[nH]nc3-c3ccccn3)ccn2)cc1 [GW693028]	22
CCc1ccnc(/C=C/c2n[nH]c3cc(Sc4ccccc4C(=O)NC)ccc23)c1	0
Cc1cccc(-c2nc(Nc3ccc4ncsc4c3)c3ccccc3n2)n1 [GW867588]	0
O=C1NC(=O)C(N2CCc3ccccc32)=C1c1cccc(Cl)c1 [SB-408010]	0
NS(=O)(=O)c1cccc(-c2ccc3ncc(N4CCOCC4)nc3c2)c1 [GSK1535721]	2
CN1c2ccc(CNc3ccc(F)cc3)cc2-c2c(cnn2C)S1(=O)=O	0
Cn1ccc2ncnc(Oc3ccc(NC(=O)Nc4ccncc4)c(Cl)c3)c21	0
COc1cc(Nc2nccc(N3CCC(NC(=O)c4cccc(NC(C)=O)c4)C3)n2)cc(OC)c1OC (stereo not drawn) [GSK1379754]	0
CSc1ccc(-c2cc3ncnc(SCC(=O)O)c3s2)cc1	2
CC(C)(C)n1cnc2c(N)ncnc21 [SKF-97359]	0
Cc1nnc(-c2ccc(C)c(-c3ccc(C(=O)Nc4ccc(NS(C)(=O)=O)cc4)cc3)c2)o1 [GW702865]	17
COc1ccc(S(=O)(=O)NC2CCN(c3cc(C)nc(Nc4cccc(C#N)c4)n3)CC2)cc1.O=C(O)C(F)(F)F [GSK1653539]	0
Cc1c2ccc(N(C)c3ccnc(Nc4cccc(S(N)(=O)=O)c4)n3)cc2nn1Cc1ccccc1.Cl.Cl [GW787226]	34
COc1cc2c(cc1OC[C@@H](O)CO)ncc1c3ccc(C#N)cc3[nH]c21	0
O=C(NCCCN1CCOCC1)c1cccc(Nc2nccc(Nc3ccc(Oc4ccccc4)cc3)n2)c1 [GW663929]	0
Cc1ccc(NC(=O)c2ccnc(N3CCN(C)CC3)c2)cc1-c1ccc(C(=O)NCC2CC2)cc1 [GW775604]	0
O=C(Nc1n[nH]c2cc(-c3cccc(F)c3)ccc12)C1CC1 [SB-735464]	0

SMILES	%Inh [%]
COc1ccc(Nc2nccc(N3CCC(NC(=O)Nc4cccc(C(C)=O)c4)C3)n2)cc1 (stereo not drawn) [GSK1379731]	0
COCCNC(=O)c1ccc(-c2cc(C(=O)NC3CC3)cc(F)c2C)cc1 [GW868318]	3
COc1ccc(CNC(=O)NC2CCN(c3ccnc(Nc4ccc(OC)cc4)n3)C2)cc1 (stereo not drawn) [GSK1379727]	0
Nc1nccc(-c2c(-c3ccc(F)cc3)ncn2C2CCN(CC(F)(F)F)CC2)n1 [SB-236560]	0
O=C(NCCNc1ccnc(Nc2ccc(F)cc2)n1)Nc1ccccc1F [GSK1379880]	0
O=C(Nc1cccc(-c2nn3ncccc3c2-c2ccnc(Nc3cccc(C(F)(F)F)c3)n2)c1)c1c(F)cccc1F [GSK299495]	14
COc1ccc(Nc2ncc(C#N)c(Nc3ccccc3C(N)=O)n2)cc1N1CCN(C)CC1.Cl [GSK1558669]	99.6
O=c1cc(N2CCOCC2)nc2n(Cc3cccc4ccccc34)ccn12 [GSK2333389]	4
Fc1ccc(-c2ncn(CCCN3CCOCC3)c2-c2ccccn2)cc1 [SB-211742]	0
CN1c2ccc(NCc3ccc(F)cc3)cc2-c2c(cnn2C)S1(=O)=O	0
Nc1nc(-c2ccc3c(N)n[nH]c3c2)cc(N2CCCC2)n1 [GSK2227430]	0
[2H]C([2H])(c1cccc(C(F)(F)F)c1C)n1ccn2c(=O)nc(N3CCOCC3)cc12 [GSK2336394]	0
COc1cc2ncn(-c3cc(OCc4sccc4Cl)c(C(N)=O)s3)c2cc1OC [GSK448459]	0
COc1cc2c(cc1OCCN1CCN(C)CC1)ncc1c3ccc(C#N)cc3[nH]c21	0
Cc1nnc(-c2ccc3occ(-c4ccc(C(C)O)cc4)c3c2)o1 (stereo not drawn)	9
Cn1cc(-c2ccc3c(c2)CCN3C(=O)Cc2ccccc2Cl)c2c(N)ncnc21 [GSK2608885]	95.5

The compounds below were run on T1, IKK-alpha. Conditions: concentration: 1 μM, replicates: in singlicate; n = 1.
T1 construct: gene CHUK

SMILES	%Inh [%]
N#Cc1ccc(-c2cc(-c3c[nH]nc3-c3ccccn3)ccn2)cc1 [GW693028]	25
CCc1ccnc(/C=C/c2n[nH]c3cc(Sc4ccccc4C(=O)NC)ccc23)c1	8
Cc1cccc(-c2nc(Nc3ccc4ncsc4c3)c3ccccc3n2)n1 [GW867588]	15
O=C1NC(=O)C(N2CCc3ccccc32)=C1c1cccc(Cl)c1 [SB-408010]	0
NS(=O)(=O)c1cccc(-c2ccc3ncc(N4CCOCC4)nc3c2)c1 [GSK1535721]	0
CN1c2ccc(CNc3ccc(F)cc3)cc2-c2c(cnn2C)S1(=O)=O	0
Cn1ccc2ncnc(Oc3ccc(NC(=O)Nc4ccncc4)c(Cl)c3)c21	14
COc1cc(Nc2nccc(N3CCC(NC(=O)c4cccc(NC(C)=O)c4)C3)n2)cc(OC)c1OC (stereo not drawn) [GSK1379754]	5
CSc1ccc(-c2cc3ncnc(SCC(=O)O)c3s2)cc1	6
CC(C)(C)n1cnc2c(N)ncnc21 [SKF-97359]	0
Cc1nnc(-c2ccc(C)c(-c3ccc(C(=O)Nc4ccc(NS(C)(=O)=O)cc4)cc3)c2)o1 [GW702865]	0
COc1ccc(S(=O)(=O)NC2CCN(c3cc(C)nc(Nc4cccc(C#N)c4)n3)CC2)cc1.O=C(O)C(F)(F)F [GSK1653539]	0
Cc1c2ccc(N(C)c3ccnc(Nc4cccc(S(N)(=O)=O)c4)n3)cc2nn1Cc1ccccc1.Cl.Cl [GW787226]	0
COc1cc2c(cc1OC[C@@H](O)CO)ncc1c3ccc(C#N)cc3[nH]c21	51
O=C(NCCCN1CCOCC1)c1cccc(Nc2nccc(Nc3ccc(Oc4ccccc4)cc3)n2)c1 [GW663929]	0
Cc1ccc(NC(=O)c2ccnc(N3CCN(C)CC3)c2)cc1-c1ccc(C(=O)NCC2CC2)cc1 [GW775604]	0
O=C(Nc1n[nH]c2cc(-c3cccc(F)c3)ccc12)C1CC1 [SB-735464]	25

SMILES	%Inh [%]
COc1ccc(Nc2nccc(N3CCC(NC(=O)Nc4cccc(C(C)=O)c4)C3)n2)cc1 (stereo not drawn) [GSK1379731]	9
COCCNC(=O)c1ccc(-c2cc(C(=O)NC3CC3)cc(F)c2C)cc1 [GW868318]	36
COc1ccc(CNC(=O)NC2CCN(c3ccnc(Nc4ccc(OC)cc4)n3)C2)cc1 (stereo not drawn) [GSK1379727]	20
Nc1nccc(-c2c(-c3ccc(F)cc3)ncn2C2CCN(CC(F)(F)F)CC2)n1 [SB-236560]	7
O=C(NCCNc1ccnc(Nc2ccc(F)cc2)n1)Nc1ccccc1F [GSK1379880]	0
O=C(Nc1cccc(-c2nn3ncccc3c2-c2ccnc(Nc3cccc(C(F)(F)F)c3)n2)c1)c1c(F)cccc1F [GSK299495]	33
COc1ccc(Nc2ncc(C#N)c(Nc3ccccc3C(N)=O)n2)cc1N1CCN(C)CC1.Cl [GSK1558669]	97.8
O=c1cc(N2CCOCC2)nc2n(Cc3cccc4ccccc34)ccn12 [GSK2333389]	29
Fc1ccc(-c2ncn(CCCN3CCOCC3)c2-c2ccccn2)cc1 [SB-211742]	0
CN1c2ccc(NCc3ccc(F)cc3)cc2-c2c(cnn2C)S1(=O)=O	0
Nc1nc(-c2ccc3c(N)n[nH]c3c2)cc(N2CCCC2)n1 [GSK2227430]	0
[2H]C([2H])(c1cccc(C(F)(F)F)c1C)n1ccn2c(=O)nc(N3CCOCC3)cc12 [GSK2336394]	10
COc1cc2ncn(-c3cc(OCc4sccc4Cl)c(C(N)=O)s3)c2cc1OC [GSK448459]	0
COc1cc2c(cc1OCCN1CCN(C)CC1)ncc1c3ccc(C#N)cc3[nH]c21	44
Cc1nnc(-c2ccc3occ(-c4ccc(C(C)O)cc4)c3c2)o1 (stereo not drawn)	0
Cn1cc(-c2ccc3c(c2)CCN3C(=O)Cc2ccccc2Cl)c2c(N)ncnc21 [GSK2608885]	0

— PMC5540273 (PLoS ONE, 2017)
